From PubChem BioAssay come the findings set out here.

Values without a mark were called inactive.

The nature of this test: viability profiling in MM1S myeloma cells – cell-based, resazurin fluorescence, basal, 24 h, PK04 Diversity Set, profiling panel (AID 1174).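 Also: MM1S multiple myeloma cell line; test concentration not given here.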 The note with it: higher = more signal, called active from +8 up or from −8 down. Background: Resazurin is reduced to fluorescent resorufin, in cell work by metabolically active cells.
For `COC(=O)[C@H](C)NC(=O)CCC1CC(OC(=O)NCc2cccc3ccccc23)CC2(CCCC(COC(=O)NCc3ccccc3)O2)O1` (stereo partly drawn), the z-score was 1.18.
With `O=C1CCCC=C1C(O)C1CCCCC1` (stereo not drawn), the z-score was -0.254.
Under `COc1ccc(COC(=O)NN=C2C[C@@H](O)[C@@H](O)[C@@H]3[C@@H]4C(=O)N(Cc5ccccc5)C(=O)[C@@H]4CC[C@@H]23)cc1` stands 0.259; under `CO[C@H]1COC(=O)CC=C[C@H](C)[C@H](OC)COC(=O)[C@@H](C)NC(=O)CC=C[C@@H]1C`, 0.623.
For `CC(C)CON=C1[C@H]2CCn3c(=O)n(C)c(=O)n3[C@H]2[C@H](O)[C@@H]2O[C@H]12`, the z-score is 0.0226.
For `CCOC(=O)CCN1C(=O)[C@H]2[C@H]3[C@H](O)[C@H](O)CC(=NOCC=C(C)CCC=C(C)C)[C@@H]3CC[C@H]2C1=O`, the z-score is -0.836.
Under `CC[C@@H](c1ccccc1)n1c(=O)n2n(c1=O)[C@H]1[C@H](O)[C@@H]3O[C@@H]3C(=NOCc3ccccc3)[C@H]1CC2` stands -2.51.
In the case of `CC(CCN1CCCc2nc(C)c(C)cc21)=NO[C@@H](C)c1cn([C@H](CO)Cc2ccccc2)nn1`, the z-score was 0.0688.
The value for `COC(=O)[C@H](C)NC(=O)CCC1CC(OC(=O)NCCc2ccc(F)cc2)CC2(CCCC(COC(=O)NCC3CCCCC3)O2)O1` (stereo partly drawn) was 1.05; that for `CCOC(=O)[C@H](Cc1ccccc1)NC(=O)CCC1CC(OC(=O)NCc2ccc3c(c2)OCO3)CC2(CCCC(COC(=O)NCCCN3CCCC3=O)O2)O1` (stereo partly drawn) was 0.913.
Under `CC(CCC(=O)OC[C@H]1O[C@H](C#Cc2ccccc2)C=C[C@@H]1Oc1ccc(C)cc1)=NOC[C@@H](C)[C@H](OCc1ccccc1)C(C)C` stands 0.258.
Take `CCN1C(=O)[C@H]2[C@H]3[C@H](O)[C@H](O)CC(=NOC[C@@H](O)[C@H]4O[C@@H]5OC(C)(C)O[C@@H]5[C@H]4O)[C@@H]3CC[C@H]2C1=O`: the z-score was -2.69.
The value for `CC(C)CON=C1C[C@@H](O)[C@@H](O)[C@@H]2[C@@H]3C(=O)N(Cc4ccc5c(c4)OCO5)C(=O)[C@@H]3CC[C@@H]12` was 0.61; that for `C=CC[C@@H]1C=C[C@H](ON=C2C[C@@H](O)[C@@H](O)[C@@H]3[C@@H]4C(=O)N(CC)C(=O)[C@@H]4CC[C@@H]23)[C@@H](CO)O1` was -0.415; that for `CO[C@H]1COC(=O)CCC[C@H](C)[C@H](OC)COC(=O)CC=C[C@@H]1C` was 0.364.
For the molecule `COc1ccc2c(c1)O[C@@H](c1cccc(C(F)(F)F)c1)[C@H](O)C2=O`, the z-score was -0.104.
For `CC(CCN1CCCc2nc(C)c(C)cc21)=NOC[C@@H](O)COCc1ccco1`, the z-score is 0.107.
Consider `CCN1C(=O)[C@H]2[C@H]3[C@H](O)[C@H](O)CC(=NO[C@@H]4O[C@H](CO)[C@@H](O)[C@H](O)[C@H]4O)[C@H]3CC[C@H]2C1=O`, for which the z-score is 0.298.
Take `CCOC(=O)[C@H](CC(C)C)NC(=O)CCC1CC(OC(=O)NCc2ccc3c(c2)OCO3)CC2(CCCC(COC(=O)NCCOc3ccccc3)O2)O1` (stereo partly drawn): the z-score was 0.691.
The value for `O=C1C2=CC[C@H]3C(=O)N(c4ccc(F)cc4F)C(=O)[C@H]3[C@H]2[C@H](O)[C@@H]2O[C@H]12` was -0.874; that for `CC(=O)OC[C@H]1O[C@H](C#CCCc2ccccc2)C=C[C@@H]1OC(C)=O` was -0.841.
The value for `CC(C)=NOC(C)CN1CCCc2nc(C)c(C)cc21` (stereo not drawn) was -0.0014; that for `COC(=O)[C@H](C)NC(=O)CCC1CC(OC(=O)NCc2cccc3ccccc23)CC2(CCCC(COC(=O)NCCOc3ccccc3)O2)O1` (stereo partly drawn) was 0.875; that for `C[C@@H]1CC[C@@H](C(=O)O)N[C@H]1c1cccc(N2CCOCC2)c1` was 0.7.
Regarding `COC(=O)[C@@H]1CC[C@H](C)[C@@H](c2ccc(Br)cc2)N1C[C@H](O)CN=[N+]=[N-]`, the z-score was -0.666.
The value for `CCOC(=O)[C@H](Cc1ccccc1)NC(=O)CCC1CC(OC(=O)NCCc2ccc(F)cc2)CC2(CCCC(COC(=O)NCc3cccc(C(F)(F)F)c3)O2)O1` (stereo partly drawn) was 0.853.
Turning to `COc1cccc([C@H]2Oc3ccc(OC)cc3C(=NOCC[C@@H]3C=C[C@H](OC(C)=O)[C@@H](COC(C)=O)O3)[C@@H]2O)c1`, the z-score was -0.698.
Turning to `CC(=O)OC[C@H]1O[C@H](CC=NO[C@@H](C)c2cc(-c3c(C)cc(C)cc3C)no2)C=C[C@@H]1OC(C)=O`, the z-score was -0.523.
